Experimental data as given in the supplement of paper PMC4954754.
± gives the uncertainty stated by the source.

Tested on: HEK293T-Rex XBP1-RLuc
Test: XBP1-RLuc splicing reporter activation, triplicate, relative to 500 nM thapsigargin (% of thapsigargin); higher = stronger IRE1/XBP1s reporter activation
Conditions: 6.8 µM; 18 h; screen: confirmation
Experimental: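 HEK293T-Rex cells stably expressing the ERSE-firefly luciferase (BiP promoter, ATF6-preferring) or XBP1-splicing Renilla luciferase (IRE1/XBP1s) reporter, 1536-well plates, compound at 6.8 µM for 18 hr at 37 °C; luminescence read […] and expressed as % activation = 100*(compound - median DMSO)/(median 500 nM thapsigargin - median DMSO). Primary screen was single-pass; confirmation screen in triplicate (mean ± SD).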

SMILES | XBP1-RLuc splicing reporter activation
C/C=C(/C)C(=O)O[C@H]1C(C)=C2[C@H]([C@@H]1OC(=O)CCCCCCC)[C@@](C)(OC(C)=O)C[C@H](OC(=O)CCC)[C@@]1(O)[C@H]2OC(=O)[C@@]1(C)O | 104
O=C(CCCN1CCC2(CC1)C(=O)NCN2c1ccccc1)c1ccc(F)cc1 | 202 ± 6.1
O=C(CCCN1CCC2(CC1)C(=O)N(Cc1cccc(F)c1)CN2c1ccccc1)c1ccc(F)cc1 | 185 ± 9.3
CNc1ccc2oc(C[C@H]3O[C@@]4(CC[C@H]3C)O[C@H]([C@H](C)C(=O)c3ccc[nH]3)[C@H](C)C[C@H]4C)nc2c1C(=O)O | 50 ± 2.1
CC(=O)NC1C(OC2OC(CC(O)C3OC(n4ccc(=O)[nH]c4=O)C(O)C3O)C(O)C(O)C2NC(=O)/C=C\CCCCCCCCCC(C)C)OC(CO)C(O)C1O (stereo not given) | 61.23 ± 0.33
